The results in this text go back to PubChem BioAssay (Tox21).

Records with an inconclusive call do not appear. A number with no mark means an inactive call. Calls come from the whole dose curve.
% is set by controls: 0 for no effect and ±100 for the full control effect.

Chain of Vitamin D3 receptor (Homo sapiens) (P11473 whole entry, looked up): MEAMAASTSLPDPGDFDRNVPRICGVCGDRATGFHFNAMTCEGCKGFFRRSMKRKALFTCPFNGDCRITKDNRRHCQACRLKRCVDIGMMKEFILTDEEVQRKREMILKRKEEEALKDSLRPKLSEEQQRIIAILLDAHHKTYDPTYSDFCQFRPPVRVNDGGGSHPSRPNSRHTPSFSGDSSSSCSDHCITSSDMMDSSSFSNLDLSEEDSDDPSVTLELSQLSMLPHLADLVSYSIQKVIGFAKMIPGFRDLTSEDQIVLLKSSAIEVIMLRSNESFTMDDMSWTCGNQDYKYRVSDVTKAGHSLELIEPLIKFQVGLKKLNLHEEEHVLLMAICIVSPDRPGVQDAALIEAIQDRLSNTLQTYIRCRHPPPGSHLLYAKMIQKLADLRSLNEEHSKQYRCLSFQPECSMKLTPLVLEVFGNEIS

The target of the test is Vitamin D3 receptor (Homo sapiens) (UniProt P11473). In words: qHTS assay to identify small molecule agonists of the vitamin D receptor (VDR) signaling pathway (AID 743222). To be noted: HEK293T VDR-UAS-bla, beta-lactamase FRET ratio, 16 h; series mostly up to 63.5 µM; activation: at the top concentration. From the text:
National Center for Advancing Translational Sciences [NCATS]
NIH Chemical Genomics Center [NCGC]
U.S. Environmental Protection Agency [EPA]
National Institutes of Environmental Health Sciences [NIEHS]
National Toxicology Program [NTP]
U.S. Food and Drug Administration [FDA]
The vitamin D receptor (VDR), a member of nuclear hormone receptor superfamily, plays a critical role in calcium homeostasis and bone metabolism. It is also involved in cell differentiation and growth, and thrombogenicity.
Tox21 Assay Protocol Summary:
VDR-bla cells were dispensed at 2,000 cells/6 uL/well into black wall/clear-bottom 1536-well plates using a Multidrop Combi (Thermo Fisher Scientific, Waltham, MA) dispenser. After the assay plates were incubated at a 37C and 5% CO2 for 4 h, 23 nL of compounds dissolved in DMSO, positive controls or DMSO only was transferred to the assay plate by a Pintool station (Kalypsys, San Diego, CA). The plates were incubated at 37C and 5% CO2 for 16 h. After 1 uL of LiveBLAzerTM B/G FRET substrate was added using a Bioraptr Flying Reagent Dispenser (FRD) workstation (Beckman Coulter, Indianapolis, IN, USA), the plates were incubated at room temperature for 2 h, and fluorescence intensity was measured by an Envision plate reader (PerkinElmer, Shelton, CT).
For the compound `Clc1ccc(Nc2nnc(Cc3ccncc3)c3ccccc23)cc1`, the “activation” value is -18.4%.
With `O=[N+]([O-])c1ccc(Nc2ccc(Nc3ccccc3)c(S(=O)(=O)O)c2)c([N+](=O)[O-])c1`, the “activation” value is -13.7%.
To `O=C1c2ccccc2C(=O)C1c1nc2ccccc2c(Br)c1O` belongs -1.81%; to `CCCCOc1ccc(OCCCN2CCOCC2)cc1`, -0.324%; to `Cc1ccc(C(C)(C)O)cc1`, -0.281%.
To `O=C1Cc2cc(Cl)ccc2N1` belongs -3.84%; to `N#CCc1ccc(Cl)cc1Cl`, -4.55%.
In the case of `O=C1NCCN1CCO` it was 1.23% [at 81.1 µM].
As for `Cc1cscn1`, the “activation” value is -2.02%.
To `C(=C\c1ccccc1)/c1ccccc1` belongs -0.253% [at 81.1 µM]; to `C=C(C)[C@@H]1CCC2=CCC[C@@H](C)[C@]2(C)C1`, -6.53%; to `CC=C(Cl)Cl`, 10.5%.
Regarding `CC(C)C=O`, the “activation” value is 3.91% [at 81.1 µM].
Regarding `CC(=O)OCC(=O)NCCCOc1cccc(CN2CCCCC2)c1`, the “activation” value is 11.2%.
To `CCCCN1CCCC1C(=O)Nc1c(C)cc(C)cc1C` (stereo not given) belongs 0.374%; to `COc1ccccc1N1CCN(CCCCNC(=O)c2ccc(-c3ccc(C(C)=O)cc3)cc2)CC1`, 3.48%.
In the case of `O=C=Nc1ccc(Cl)c(Cl)c1` it was 0.696%.
In the case of `C[C@]12CC[C@@H]3c4ccc(O)cc4CC[C@H]3[C@@H]1CC[C@@H]2OC(=O)CCC1CCCC1` it was -0.47%.
For the compound `N#CCCN(CCO)CCO`, the “activation” value is -1.13%.
To `Cc1ccco1` belongs 4.44%.
In the case of `CC1=C(CC=O)C(C)(C)CCC1` it was 0.784%; in that of `O=C(O)c1cccc(-c2noc(-c3ccccc3F)n2)c1`, -14.5%.
Regarding `O=c1[nH]ncc2ccccc12`, the “activation” value was -1.63%.
To `C=CC(=O)OCC1CC2CC1C1CCC(COC(=O)C=C)C21` (stereo not given) belongs 1.63%; to `Cc1ccccc1S`, -0.0786%.
To `C1COC1` belongs 10.3%; to `C=C1c2cccc(O)c2C(O)=C2C(=O)[C@]3(O)C(O)=C(C(N)=O)C(=O)[C@@H](N(C)C)[C@@H]3[C@@H](O)[C@H]12`, -17.5%; to `CCOC(=O)OC(C)OC(=O)[C@@H]1N2C(=O)[C@@H](NC(=O)[C@H](N)c3ccccc3)[C@H]2SC1(C)C` (stereo not given in full), -0.626%.
In the case of `Cc1ccc(OC(=O)c2ccccc2O)cc1` it was -8.83%; in that of `O=C(/C=C/c1ccc(O)c(O)c1)O[C@@H]1C[C@@](OC(=O)/C=C/c2ccc(O)c(O)c2)(C(=O)O)C[C@@H](O)[C@@H]1O`, 7.51%; in that of `Cc1ccc(CO)cc1`, -6.76% [at 81.1 µM].
With `COc1ncnc(NS(=O)(=O)c2ccc(N)cc2)c1OC`, the “activation” value is 7.23%.
To `Cc1cc(O)ccc1O` belongs 5.42% [at 81.1 µM]; to `O=C1Cc2ccccc2N1c1c(Cl)cccc1Cl`, -9.11%.
To `Oc1c(I)cc(I)c2cccnc12` belongs -10.6%; to `CC(C)=CC(=O)C=C(C)C`, 2.21%; to `CC(=O)c1ccc([N+](=O)[O-])cc1`, -2.35%.
In the case of `CCOc1ccc(Cc2nccc3cc(OCC)c(OCC)cc23)cc1OCC` it was -3.07%.
As to `CC1(C)[C@H](C(=O)O)N2C(=O)C[C@H]2S1(=O)=O`, the “activation” value is 3.64%.
In the case of `Cc1ccccc1N=C(N)Nc1ccccc1C` it was -10.7%.
